Screening data (PubChem)
Shiga inhibitor: blocks Shiga toxin action in Vero cells | Vero cells, Shiga toxin protein synthesis inhibition reporter | inhibition, % at 38.7 µM | 290,000 tested, 9.2% active; in the data active = inhibition mostly above about 28%, no sharp cut-off; inactive = mostly below about 43%
LmPK inhibitor: LmPK (Leishmania mexicana) enzyme inhibition. Q27686. purified LmPK, Kinase-Glo ATP luminescence, 1 h. Potency, µM (titrated, usually from 57.5 µM), actives largely listed as inhibitors. 290,000 tested, 0.37% active. AID 1721
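Pyruvate kinase activity monitored as ATP production (luciferase luminescence). Conditions: 0.1 nM enzyme, 0.5 mM PEP, 0.1 mM ADP, 1 h, RT; normalized against uninhibited and no-enzyme wells.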
Giardia FBPA inh: blocks Giardia fructose-bisphosphate aldolase activity | 290,000 tested, 0.71% active | AID 2451 | A8B2U2 | purified Giardia FBPA | Potency, µM (highest dose often 59.6 µM), actives largely listed as inhibitors; also: nearly all actives have a fitted effect of over 55% in size
Target sequence (A8B2U2 whole entry, looked up): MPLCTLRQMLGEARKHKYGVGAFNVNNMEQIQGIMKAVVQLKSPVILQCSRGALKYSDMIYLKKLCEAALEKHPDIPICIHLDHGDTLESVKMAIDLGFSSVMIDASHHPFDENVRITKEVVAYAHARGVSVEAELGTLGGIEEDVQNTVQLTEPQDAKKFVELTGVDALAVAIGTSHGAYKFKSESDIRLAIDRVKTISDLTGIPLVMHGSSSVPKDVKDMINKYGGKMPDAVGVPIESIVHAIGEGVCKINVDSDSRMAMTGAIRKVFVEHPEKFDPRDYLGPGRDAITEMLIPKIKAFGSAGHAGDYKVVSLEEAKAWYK
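Giardia FBPA (40 nM reagent) was preincubated 10 min at RT with compound (up to 57.5 uM final), then substrate plus GAPDH/TPI/NAD/arsenate coupling system with diaphorase/resazurin was added; resorufin fluorescence (525/598 nm) was read after 20 min.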
NS1 function inh: inhibitors of influenza NS1 protein function; Potency, µM (series often up to 46.1 µM); 270,000 tested, 0.4% active; AID 2326; calls by dose curve; also: actives are rising curves; nearly all actives have a fitted effect of over 50% in size
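Compounds were scored for reversing the slow growth caused by influenza A NS1 in S. cerevisiae, measured by optical density at 600 nm. Assay medium contained 2% galactose at pH 6.0; NS1-free yeast of the same strain were the positive control.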
Cycloheximide cs: counter-screen for Shiga toxin inhibitors: cycloheximide protein synthesis inhibition | 300,000 tested, 12% active | AID 2314 | cell reporter, cycloheximide protein synthesis inhibition counterscreen | max response, %; in the data active = max response mostly above about 13%, no sharp cut-off; inactive = mostly below about 14%; also: read at 38.3 µM for the half of the compounds with a filed dose
A number is an active result; i = inactive; ? = inconclusive; nt = no result shown; [ ] = dose if it differs, or a comment. Shown are actives, neighbours in structure and some others; about 14% of the full set was active somewhere. Unless noted, calls follow the shape of the dose curve; as a rule, active = well fitted curve in the direction sought with a large enough effect; inconclusive = small, poorly fitted or top-dose-only effect, or another doubt; inactive = no such curve, though single readings can be large; an effect the other way counts as inactive or inconclusive.

SMILES | Shiga inhibitor | LmPK inhibitor | Giardia FBPA inh | NS1 function inh | Cycloheximide cs
COc1cc(S(=O)(=O)N2CCCN(C)CC2)ccc1NC(C)=O | i | i | nt | i | i
O=C(Nc1ccc2c(c1)OCO2)c1ccc([N+](=O)[O-])cc1[N+](=O)[O-] | 44 | i | i | i | i
O=C(NCc1ccccc1)NC1(C(=O)Nc2ccc3c(c2)OCCO3)CCCCC1 | 70.8 | i | i | i | 30.1
C/C(=N\NC(=O)CN(c1ccccc1)S(C)(=O)=O)c1ccccc1O | i | i | i | nt | i
COc1ccc(/C(N)=N/OC(=O)c2cc(-c3ccccc3)nc3ccccc23)cc1 | i | i | i | i | i
COc1ccc(C(=O)Nc2ccc(N3CCCCC3)cc2)cc1Br | 66 | i | i | i | 37
CC(=O)c1cccc(N=Nc2c(C)[nH]c3ccccc23)c1 | 93 | i | i | i | 50
Cc1ccc2nc(NCCCN3CCOCC3)c(C=NCCCN3CCOCC3)c(=O)n2c1 | i | i | i | i | 9.9
O=C(NCc1ccccn1)c1cc(-c2ccc(Br)cc2)nc2ccccc12 | i | i | i | i | i
CCOc1ccc(Nc2nc(Cl)nc(NCCO)n2)cc1 | i | i | i | i | i
NNc1nc2ccccc2c(=O)n1Cc1ccccc1 | 43 | i | i | i | 29
CCOC(=O)C1CCN(c2ncnc3c2[nH]c2cccc(OC)c23)CC1 | i | i | i | i | i
CC(C)(C)C(=O)CSc1ncnc2sc3c(c12)CCC3 | 67 | i | i | i | 44
CC1=CCC(COC(=O)Nc2ccccc2)CC1 (centres undefined) | 82 | ? | i | i | 51
CC(C)=C1SC(N2CCN(Cc3ccccc3)CC2)=NC1=O | i | i | i | i | 23
COc1ccc(NC(=O)NN2CCN(C)CC2)cc1OC | 21 | i | nt | i | 27
S=C(Nc1ccc(Cl)cc1)NN1CCOCC1 | i | i | i | i | i
COCCN(C(=O)C(C)C)c1nnc(-c2cccc(C)c2)s1 | i | i | i | i | i
Cc1ccc(NC(=S)N2CCCC2)cc1Cl | i | i | nt | i | i
COc1ccc(/C=C/C(=O)c2ccc(O)cc2)cc1 | 63.6 | i | i | i | 37.4
COc1cccc(-c2nc(NCCN3CCOCC3)c3ccccc3n2)c1 | nt | nt | i | nt | nt
N[C@@]1(C(=O)O)CO[C@H]2[C@H](C(=O)O)[C@H]21 | i | nt | i | nt | i
COc1ccc(NC(=O)Nc2ccccc2F)c(C)c1 | i | i | i | i | 19
O=C(COc1ccccc1)Nc1ccc(Cl)cc1C(=O)c1ccccc1 | i | i | i | i | i
O=C(Nc1ccncc1)Nc1ccc(F)cc1F | 54 | i | i | i | 27
SMILES | Shiga inhibitor | LmPK inhibitor | Giardia FBPA inh | NS1 function inh | Cycloheximide cs
CN(C)C(=O)c1cc(C(=O)c2ccccc2Cl)c[nH]1 | i | i | i | i | 29
Cc1cc(C(=O)NC2CCCc3c2cnn3-c2ccc(C)c(C)c2)no1 (centres undefined) | i | i | nt | i | 15
CC(C)c1ccc(N(C(=O)c2snc(C(N)=O)c2N)C(C(=O)NC2CCCC2)c2ccncc2)cc1 (centres undefined) | i | i | nt | i | 15
CCC(=O)Nc1nc2ccc(NC(=O)COc3ccccc3)cc2s1 | i | i | i | i | i
COCCn1c(=O)c(-c2cc(F)cc(F)c2)nc2cnc(Oc3ccc(OC)cc3)nc21 | nt | nt | i | nt | nt
CCOc1ccc(C(=O)N2CCCC2)cc1 | i | i | i | i | i
CCc1ccccc1-n1nnc(-c2ccccc2)n1 | i | i | i | i | i
COS(C)(=O)=O | nt | nt | i | nt | nt
